We go through 17 compounds from PubChem BioAssay (EPA / NIEHS).

Calls of active or inactive are those of the source. The calls were made as follows: active = hit-call score of the fitted dose curve at least 0.9, where 1 is the maximum; inactive = score below 0.9.

Conditions in all cases: mRNA level, 48 h; actives raise or lower the signal
Read-out in experiment [1]: NAD(P)H dehydrogenase [quinone] 1 (NQO1), NQO1 (gene 1728)
Description: LTEA_HepaRG_NQO1: Life Technologies and Expression Analysis (LTEA) Assay for NAD(P)H dehydrogenase [quinone] 1 (NQO1) using HepaRG (AID 2283526). An outline of the steps:
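Differentiated HepaRG cells, plated 48 h and then switched to serum-free induction medium, were exposed in duplicate for 48 h to 8-point half-log concentrations up to 100 uM in 0.5% DMSO. mRNA measured by qRT-PCR, normalized to ACTB, GAPDH, POLR2A; bidirectional fit versus DMSO.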

Read-out in experiment [2]: Nuclear factor erythroid 2-related factor 2 (Homo sapiens) (UniProt Q16236)
Description: LTEA_HepaRG_NFE2L2: Life Technologies and Expression Analysis (LTEA) Assay for Nuclear factor erythroid 2-related factor 2 (NFE2L2) Transcription Factor using HepaRG (AID 2283527).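 As to outcome: TaqMan qRT-PCR transcript level normalised to ACTB GAPDH and POLR2A housekeeping genes.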 Put shortly:
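Differentiated human HepaRG cells in serum-free induction medium were exposed for 48 h to eight concentrations (top 100 uM, half-log dilutions, 0.5% DMSO), in duplicate. NFE2L2 mRNA was quantified by TaqMan qRT-PCR, normalized to ACTB, GAPDH and POLR2A, with bidirectional fitting versus DMSO.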

Read-out in experiment [3]: succinate dehydrogenase complex iron sulfur subunit B (SDHB), SDHB (gene 6390)
Description: LTEA_HepaRG_SDHB: Life Technologies and Expression Analysis (LTEA) Assay for succinate dehydrogenase complex iron sulfur subunit B (SDHB) using HepaRG (AID 2283528). Put shortly:
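HepaRG cells (~100,000/well, plated 48 h) exposed in duplicate for 48 h in serum-free induction medium to 8-point half-log series from 100 uM in 0.5% DMSO; mRNA by qRT-PCR normalised to ACTB, GAPDH, POLR2A; bidirectional fit versus DMSO.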

Read-out in experiment [4]: Signal transducer and activator of transcription 3 (Homo sapiens) (UniProt P40763)
Description: LTEA_HepaRG_STAT3: Life Technologies and Expression Analysis (LTEA) Assay for Signal transducer and activator of transcription (STAT3) using HepaRG (AID 2283529). An outline of the steps: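 Differentiated human HepaRG cells in serum-free induction medium were exposed in duplicate for 48 h to eight half-log concentrations up to 100 uM in 0.5% DMSO. STAT3 mRNA was quantified by TaqMan qRT-PCR, normalized to ACTB, GAPDH and POLR2A, and fitted bidirectionally against DMSO.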

Read-out in experiment [5]: solute carrier (SLCO1B1), SLCO1B1 (gene 10599)
Description: LTEA_HepaRG_SLCO1B1: Life Technologies and Expression Analysis (LTEA) Assay for solute carrier (SLCO1B1) using HepaRG (AID 2283530). Put shortly: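 Human HepaRG cultures treated for 48 h with an eight-concentration half-log series topping at 100 uM; SLCO1B1 measured by qRT-PCR and fitted bidirectionally relative to DMSO.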

Read-out in experiment [6]: sulfotransferase 2A1 (SULT2A1), SULT2A1 (gene 6822)
Description: LTEA_HepaRG_SULT2A1: Life Technologies and Expression Analysis (LTEA) Assay for sulfotransferase 2A1 (SULT2A1) using HepaRG (AID 2283531). An outline of the steps: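 Gene-expression endpoint in a human liver cell line: SULT2A1 mRNA change after 48 h chemical treatment, curves fitted in both directions relative to 0.5% DMSO vehicle. Concentrations spanned eight half-log steps from 100 uM.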

Read-out in experiment [7]: Transforming Growth Factor (TGFA), TGFA (gene 7039)
Description: LTEA_HepaRG_TGFA: Life Technologies and Expression Analysis (LTEA) Assay for Transforming Growth Factor (TGFA) using HepaRG (AID 2283532). An outline of the steps:
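Differentiated human HepaRG cells, plated 48 h then switched to serum-free induction medium, were exposed in duplicate for 48 h to 8-point half-log series from 100 uM in 0.5% DMSO. TGFA mRNA measured by qRT-PCR, normalized to ACTB/GAPDH/POLR2A, bidirectional fit versus DMSO.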

Read-out in experiment [8]: Transforming Growth Factor (TGFB1), TGFB1 (gene 7040)
Description: LTEA_HepaRG_TGFB1: Life Technologies and Expression Analysis (LTEA) Assay for Transforming Growth Factor (TGFB1) Transporter using HepaRG (AID 2283533). Put shortly: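 Eight-point concentration-response (max 100 uM, half-log) in HepaRG under serum-free induction conditions, 48 h. TGFB1 mRNA by qRT-PCR, housekeeping-normalized.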

Read-out in a further experiment: TIMP1, TIMP1 (gene 7076)
Description: LTEA_HepaRG_TIMP1: Life Technologies and Expression Analysis (LTEA) Assay for TIMP1 using HepaRG (AID 2283534). An outline of the steps: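 TIMP1 induction or repression in HepaRG cells after 48 h chemical exposure (eight concentrations, highest 100 uM), assessed by normalized qRT-PCR with bidirectional fitting to DMSO controls.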

Read-out in experiment [9]: Tumor necrosis factor receptor 1 (TNFRSF1A), TNFRSF1A (gene 7132)
Description: LTEA_HepaRG_TNFRSF1A: Life Technologies and Expression Analysis (LTEA) Assay for Tumor necrosis factor receptor 1 (TNFRSF1A) using HepaRG (AID 2283535). An outline of the steps:
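Assay uses 48 h chemical treatment of differentiated HepaRG monolayers, tested in duplicate at eight concentrations from 100 uM downward in 0.5% DMSO. mRNA is normalized to ACTB, GAPDH and POLR2A, with induction or suppression fitted relative to vehicle.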

Signal transducer and activator of transcription 3 (Homo sapiens), sequence (P40763 whole entry, looked up): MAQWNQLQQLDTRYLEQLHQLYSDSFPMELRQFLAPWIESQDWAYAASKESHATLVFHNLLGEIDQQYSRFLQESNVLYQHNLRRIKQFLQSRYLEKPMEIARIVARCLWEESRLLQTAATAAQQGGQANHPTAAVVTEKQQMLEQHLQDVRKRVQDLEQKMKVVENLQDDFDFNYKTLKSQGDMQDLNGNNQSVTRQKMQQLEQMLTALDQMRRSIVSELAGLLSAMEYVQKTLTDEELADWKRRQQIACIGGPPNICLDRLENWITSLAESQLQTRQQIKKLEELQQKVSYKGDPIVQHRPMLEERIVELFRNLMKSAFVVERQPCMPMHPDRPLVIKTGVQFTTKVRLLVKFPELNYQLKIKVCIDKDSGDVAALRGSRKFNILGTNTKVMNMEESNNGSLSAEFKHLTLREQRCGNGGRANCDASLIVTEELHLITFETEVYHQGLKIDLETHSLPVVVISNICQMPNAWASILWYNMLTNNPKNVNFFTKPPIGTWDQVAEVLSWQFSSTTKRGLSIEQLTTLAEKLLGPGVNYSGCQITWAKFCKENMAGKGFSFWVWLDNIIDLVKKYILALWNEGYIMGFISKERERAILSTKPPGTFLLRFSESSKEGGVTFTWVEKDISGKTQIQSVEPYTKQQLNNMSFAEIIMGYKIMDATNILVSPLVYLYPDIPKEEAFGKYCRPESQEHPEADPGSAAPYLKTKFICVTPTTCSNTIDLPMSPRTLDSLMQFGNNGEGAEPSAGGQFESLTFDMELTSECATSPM
Nuclear factor erythroid 2-related factor 2 (Homo sapiens), sequence (Q16236 whole entry, looked up): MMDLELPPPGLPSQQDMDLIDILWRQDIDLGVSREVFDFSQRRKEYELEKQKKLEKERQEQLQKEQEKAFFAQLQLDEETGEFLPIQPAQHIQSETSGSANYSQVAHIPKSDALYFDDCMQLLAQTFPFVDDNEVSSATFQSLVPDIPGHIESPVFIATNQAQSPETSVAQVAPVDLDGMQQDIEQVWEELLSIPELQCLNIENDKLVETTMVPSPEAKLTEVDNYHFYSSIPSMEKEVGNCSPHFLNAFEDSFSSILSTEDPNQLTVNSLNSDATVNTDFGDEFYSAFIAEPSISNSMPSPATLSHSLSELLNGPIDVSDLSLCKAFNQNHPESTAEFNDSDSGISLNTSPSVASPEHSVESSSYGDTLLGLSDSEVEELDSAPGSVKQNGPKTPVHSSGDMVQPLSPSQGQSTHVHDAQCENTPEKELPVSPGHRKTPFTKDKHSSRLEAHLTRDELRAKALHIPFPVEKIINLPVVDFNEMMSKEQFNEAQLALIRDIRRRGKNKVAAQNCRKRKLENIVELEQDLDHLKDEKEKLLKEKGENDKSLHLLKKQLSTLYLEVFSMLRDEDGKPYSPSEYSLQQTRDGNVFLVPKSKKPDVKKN

As usually defined, the AC50 is the concentration at which the activity in the assay is half-maximal. Take `Cc1nccn1-c1ccc(Sc2cccc(C3(C(N)=O)CCOCC3)c2)cc1`: the concentration at half-maximal activity (AC50) in experiment [1] was 18.6 µM (active); in experiment [3], 27.4 µM (active); in experiment [4], 1.93 µM (active); in experiment [5] it was 13.6 µM (active); in [6], 15 µM (active); in [7] it was 9.24 µM (active). Also, the results for the AC50 in experiment [8] and in experiment [9] were 24.8 µM (active) and 7.54 µM (active), respectively. Further, the outcome was “inactive” in experiment [2] and “inactive” with TIMP1, TIMP1 (gene 7076).
Take `CCc1cccc(CC)c1N`: the compound was called inactive in experiment [1], in experiment [2], in experiment [3], in experiment [4], in [5] and in [6]. Further, the outcome in [7] is “inactive”; in experiment [8], “inactive”; with TIMP1, TIMP1 (gene 7076) it was “inactive”; in experiment [9], “inactive”.
Regarding `CCCc1ccccc1`, the compound was classed as inactive in experiment [1], in [2], in [3], in [4], in experiment [5] and in experiment [6]. For the same compound, the outcome in experiment [7] is “inactive”; in experiment [8] it was “inactive”; in the experiment with TIMP1, TIMP1 (gene 7076), “inactive”; in [9], “inactive”.
Regarding `O=C(O)c1ccc2c(c1)nc(C(=O)NC1CCN(C3CC3)CC1)n2Cc1cc(-c2ccc(Cl)s2)on1`, the call in experiment [1], in experiment [2], in experiment [3], in experiment [4], in experiment [5] and in experiment [6] was inactive. The outcome in [7] was “inactive”; in [8], “inactive”; with TIMP1, TIMP1 (gene 7076), “inactive”; in experiment [9] it was “inactive”.
As for `COc1cc2c(c(OC)c1OC)-c1ccc(OC)c(=O)cc1[C@@H](NC(C)=O)CC2`, the AC50 is 0.148 µM (active) in experiment [1]; 0.138 µM (active) in [3]; 0.136 µM (active) in experiment [5]; 0.181 µM (active) in experiment [6]; 0.0871 µM (active) in [7]; 0.04 µM (active) in experiment [8]. The outcome in experiment [2] was “inactive”; in experiment [4] it was “inactive”; with TIMP1, TIMP1 (gene 7076), “inactive”; in experiment [9] it was “inactive”.
On to `CNC(C)=O`, for which the compound was called inactive in experiment [1], in experiment [2], in [3], in experiment [4], in [5] and in experiment [6]. The outcome in [7] was “inactive”; in experiment [8], “inactive”; with TIMP1, TIMP1 (gene 7076), “inactive”; in [9] it was “inactive”.
With `C=CN1CCCC1=O`, the compound was classed as inactive in [1], in experiment [2], in experiment [3], in [4], in [5] and in experiment [6]. Besides, the outcome in [7] is “inactive”; in experiment [8], “inactive”; with TIMP1, TIMP1 (gene 7076), “inactive”; in [9], “inactive”.
As to `OCCOCCOCCO`, the call in [1], in experiment [2], in [3], in experiment [4], in [5] and in [6] was inactive. The outcome in experiment [7] was “inactive”; in experiment [8], “inactive”; with TIMP1, TIMP1 (gene 7076), “inactive”; in [9], “inactive”.
In the case of `Cc1ncc([C@@H](CCCCCCc2ccc3c(n2)NCCC3)CC(=O)O)cn1`, the outcome in experiment [1], in experiment [2], in experiment [3], in experiment [4], in experiment [5] and in experiment [6] was inactive. Further, the outcome in [7] is “inactive”; in experiment [8] it was “inactive”; with TIMP1, TIMP1 (gene 7076) it was “inactive”; in experiment [9] it was “inactive”.
As to `CCCCCCCCCCCCCCO`, the outcome in experiment [1], in experiment [2], in experiment [3], in [4], in experiment [5] and in experiment [6] was inactive. Besides, the outcome in experiment [7] is “inactive”; in [8], “inactive”; with TIMP1, TIMP1 (gene 7076), “inactive”; in [9], “inactive”.
Turning to `CC[C@H](C)C(=O)O[C@H]1C[C@H](O)C=C2C=C[C@H](C)[C@H](CC[C@@H](O)C[C@@H](O)CC(=O)O)[C@H]21`, the outcome in experiment [1], in experiment [2], in [3], in [4], in experiment [5] and in [6] was inactive. The outcome in [7] was “inactive”; in experiment [8], “inactive”; with TIMP1, TIMP1 (gene 7076), “inactive”; in experiment [9], “inactive”.
Regarding `CC(C)CC(C)O` (stereo not given), the call in experiment [1], in experiment [2], in experiment [3], in experiment [4], in experiment [5] and in experiment [6] was inactive. The outcome in experiment [7] is “inactive”; in [8], “inactive”; in the experiment with TIMP1, TIMP1 (gene 7076) it was “inactive”; in experiment [9], “inactive”.
Regarding `c1ccc2ncccc2c1`, the call in experiment [1], in [3], in experiment [4], in [5], in experiment [6] and in experiment [7] was inactive. Also, the outcome in experiment [8] is “inactive”; with TIMP1, TIMP1 (gene 7076), “inactive”; in [9], “inactive”. In addition, in experiment [2], the AC50 is 50 µM (active).
Turning to `CCc1ccc(O)c(C(C)(C)C)c1`, the compound was called inactive in [1], in experiment [2], in experiment [3], in [4], in experiment [5] and in experiment [6]. Further, the outcome is “inactive” in [7]; “inactive” in [8]; “inactive” with TIMP1, TIMP1 (gene 7076); “inactive” in [9].
As for `CCCCCCCCCCCCCCCCOS(=O)(=O)O`, the compound was classed as inactive in experiment [1], in [2], in experiment [3], in experiment [4], in experiment [5] and in experiment [6]. Also, the call in [7], in experiment [8] and in experiment [9] was inactive. Also, in the experiment with TIMP1, TIMP1 (gene 7076), the half-maximal activity concentration (AC50) is 0.351 µM (active).
With `CCCCCCOC(=O)CC(CC(=O)OCCCCCC)(OC(=O)CCC)C(=O)OCCCCCC`, the outcome in experiment [1], in [2], in experiment [3], in experiment [4], in experiment [5] and in [6] was inactive. The outcome in [7] is “inactive”; in experiment [8], “inactive”; with TIMP1, TIMP1 (gene 7076), “inactive”; in experiment [9], “inactive”.
Turning to `NC(=O)N(O)[C@@H]1COc2cc(OCc3ccccc3)ccc21`, the compound was classed as inactive in experiment [1], in experiment [2], in experiment [3], in experiment [4], in [5] and in [6]. Besides, the outcome in experiment [7] was “inactive”; in [8], “inactive”; in the experiment with TIMP1, TIMP1 (gene 7076), “inactive”; in experiment [9] it was “inactive”.
